# Bioassay records (PubChem)
# An excerpt weighted towards active compounds, which were near 4.5% of everything screened.
# dFosB activator – enhances mouse delta FosB homodimer DNA binding; P13346; purified delta FosB, TAMRA-CDK5 oligo fluorescence polarization; percent of positive-control signal above neutral wells; activation, % at 25 µM; actives 0.99% (n = 340,000); AID 493131;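 active = mean activation above about 17%, with every replicate also reaching it, limit read from the data, passing the limit was not always enough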
# ZTA DNA inh – blocks Epstein-Barr virus ZTA, an EBNA-1 counter-screen. ZTA-DNA binding, fluorescence polarization. P03206. inhibition, % at 11 µM. actives 0.15% (n = 320,000); in the data active = inhibition above about 33%
# Target sequence (P03206 whole entry, looked up): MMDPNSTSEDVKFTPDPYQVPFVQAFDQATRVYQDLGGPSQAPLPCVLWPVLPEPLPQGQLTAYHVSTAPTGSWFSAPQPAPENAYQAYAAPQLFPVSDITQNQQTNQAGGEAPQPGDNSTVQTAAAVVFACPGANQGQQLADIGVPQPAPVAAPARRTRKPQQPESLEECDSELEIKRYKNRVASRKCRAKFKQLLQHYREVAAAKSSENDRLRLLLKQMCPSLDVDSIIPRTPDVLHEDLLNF
# NR3A LBD binder – modulators (binders) of human NR3A ligand-binding domain | NR3A LBD differential scanning fluorimetry, Tm shift; 0% = protein alone, 100% = glycine-bound protein | Tm shift relative to glycine control, % at 25 µM | actives 2.5% (n = 340,000) | AID 1259313;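 active = melting temperature shift of at least 10% of the positive control shift, at one fixed dose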
# TPT1 inhibitor – blocks Candida albicans tRNA 2'-phosphotransferase; recombinant caTPT1, FP RNA substrate dephosphorylation; inhibition, % at 5 µM; actives 0.81% (n = 300,000); AID 1962;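 active = inhibition above the mean of all tested compounds plus 3 SD, set per screening campaign, cut at about 24% in these data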;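 note: plate controls were DMSO alone for no effect and ferristatin control at 100 nM for full effect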
# Rpn11 inh – blocks the human proteasome subunit Rpn11; inhibition, % at 20 µM; actives 0.59% (n = 360,000); human 26S proteasome, Ub4-pepOG fluorescence polarization; 20S core pre-blocked with epoxomicin; O00487;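 active = inhibition at 20 µM, scaled to each plate's controls, above about 33%, limit read from the data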
# Target sequence (O00487 whole entry, looked up): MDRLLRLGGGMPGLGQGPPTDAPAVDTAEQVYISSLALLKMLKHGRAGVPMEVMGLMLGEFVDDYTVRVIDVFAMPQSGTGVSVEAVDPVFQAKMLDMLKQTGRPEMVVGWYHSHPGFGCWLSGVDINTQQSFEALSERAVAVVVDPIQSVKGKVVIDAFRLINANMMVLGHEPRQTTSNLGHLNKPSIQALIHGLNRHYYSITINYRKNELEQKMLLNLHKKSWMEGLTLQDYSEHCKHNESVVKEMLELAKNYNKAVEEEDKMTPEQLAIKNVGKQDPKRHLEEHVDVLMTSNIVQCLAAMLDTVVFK
# EBNA-1 inh – blocks EBNA-1 binding to DNA; EBNA-1 DNA binding, fluorescence polarization; inhibition, % at 14.8 µM; AID 1950; actives 0.34% (n = 300,000); in the data active = inhibition above about 28%
# * = called active by the depositor; . = not tested or not shown.
SMILES,dFosB activator,ZTA DNA inh,NR3A LBD binder,TPT1 inhibitor,Rpn11 inh,EBNA-1 inh
Cc1ccc(NC(=O)C2=C(O)c3ccccc3N(C)S2(=O)=O)cc1,2,12,-7,0,-5,10
Cc1[nH]n(-c2ccccc2)c(=O)c1C1(C(F)(F)F)C(=O)N(c2ccccc2)C2=C1C(=O)CC(C)(C)C2 (stereo not given),-23,1,13*,2,1,-3
Cc1nc2ccccc2nc1N/N=C/c1ccc(O)cc1,-13,4,11*,-1,1,-7
O=C(Nc1ccccc1N1CCCC1)c1ccc(Br)o1,3,-8,1,3,0,2
Nc1nnc(CC(=O)N/N=C/c2cc([N+](=O)[O-])cc(Br)c2O)s1,-11,19,18*,3,10,6
COc1cc(NC(=O)c2ccc(-c3cccc(F)c3)o2)ccc1NC(=O)c1ccccc1Cl,-1,.,23*,.,7,.
C#CCOCCOCCOCCNc1nc(N2CCN(C(=O)CCCCCCCCCCNC(=O)[C@H]([C@@H](C)CC)n3cc(CCCCN=C(N)N)nn3)CC2)nc(N2CCN(C(=O)CCCCCCCCCCNC(=O)[C@H](CO)n3cc(CCCCCN)nn3)CC2)n1,-368,22,17*,0,75*,5
O=C(CCc1ccccc1)NC(c1cccs1)c1cc(Cl)c2cccnc2c1O (stereo not given),-9,.,-5,.,16,.
O=C(/C=C/c1cccc([N+](=O)[O-])c1)OC1CCCCC1=O (stereo not given),-2,-14,12*,2,-1,-19
COc1ccc(/C=C/C(=O)OCC(=O)NCCC2=CCCCC2)cc1S(=O)(=O)N1CCOCC1,-17,-5,-1,-3,1,-11
CCCN(CCC)Cc1c(C(=O)N/N=C/c2ccco2)nnn1-c1nonc1N,-17,-12,-2,-2,3,3
O=C(N/N=C/c1cn(-c2ccccc2)nc1-c1cccs1)c1ccc(Cl)cc1,-1,-5,27*,-2,-1,-13
CCOC(=O)/C=c1/s/c(=C\c2c(OC)ccc3ccccc23)c(=O)n1CC(=O)NCC1CCCO1 (stereo not given),3,.,-1,.,.,.
O=C(/C=C/c1ccccc1Cl)Nc1cccc(O)c1,-12,-3,30*,-5,-11,-3
COC(=O)[C@]1(C)N[C@H](CN(C)C(=O)Nc2ccccc2)[C@@H]2C(=O)N(C)C(=O)[C@@H]21,-10,.,13*,.,-3,.
COCCOc1ccc(C(F)(F)F)cc1NC(=O)COC(=O)C12CC3CC(CC(O)(C3)C1)C2,-11,0,26*,-3,2,0
N#C/C(=C\c1ccc(-c2ccc(C(=O)O)cc2)o1)C(=O)NCC1CCCO1 (stereo not given),0,-3,6,4,1,-2
Cc1cccc(N2CCN(C(=O)Cn3sc4nc(C)cc(C)c4c3=O)CC2C)c1 (stereo not given),9,-5,1,25*,4,2
COc1cc(/C=N\NC(=O)c2sc(N)nc2C)cc(OC)c1OC,-10,-2,17*,0,-3,1
Cc1ccc(S(=O)(=O)C2(C(=O)NC3CCCCC3)CC2)cc1,-17,9,26*,3,-2,12
O=[N+]([O-])c1ccc(N/N=C/c2cccnc2)cc1,-8,-9,12*,5,12,-2
Oc1ccc(/C=N/Nc2ccc(C(F)(F)F)cn2)cc1,-4,11,26*,1,-2,-1
Cc1ccc(S(=O)(=O)c2c(C)nn(C(C)(C)C)c2OC(=O)C2CCCC2)cc1,-1,-2,10*,4,0,-22
CCc1cccc2c(C(=O)COC(=O)c3ccc([N+](=O)[O-])s3)c[nH]c12,-1,10,10*,-3,8,-4
CCC(C)NC(=O)Cn1cnc2sc(C)c(S(=O)(=O)N3CCN(c4ncccn4)CC3)c2c1=O (stereo not given),0,-9,14*,-1,-2,-21
SMILES,dFosB activator,ZTA DNA inh,NR3A LBD binder,TPT1 inhibitor,Rpn11 inh,EBNA-1 inh
CC(=O)c1ccccc1C(=O)NCc1cccnc1,-2,-3,-4,-5,-13,-6
Cc1cc(N/N=C/c2ccc(F)cc2)nc(NCc2ccccc2)n1,.,1,35*,2,2,0
CSc1ccccc1C(=O)OCC(=O)NC1CCCCCCC1,.,.,.,.,-6,.
Cc1nc2ccc(C(=O)N3c4ccccc4CC3C)cc2s1 (stereo not given),-4,1,0,-2,3,-10
Cc1ccccc1C(=O)NCC(=O)Nc1ccc(C)c(S(=O)(=O)N2CCCCCC2)c1,-9,5,-2,-2,6,-7
COc1cc(NS(=O)(=O)N2CCCC2)cc(OC)c1OC,-5,11,15*,0,6,10
Cc1ccc(-c2nc(Nc3cccc(C)c3)sc2CC(=O)O)cc1,-8,-21,-11,11,24,-8
Cc1nc(N/N=C/c2ccc(O)cc2)c2cnn(-c3ccccc3)c2n1,-1,-9,12*,0,2,4
O=C(CSC1=NS(=O)(=O)c2ccccc2N1)Nc1cccc(F)c1,-4,7,2,0,-3,10
Cc1[nH]nc2c1C(c1ccc(-c3ccc(Cl)cc3)o1)C(C#N)=C(N)O2 (stereo not given),3,-4,14*,2,-22,-2
O=C(O)CC/C(=C\c1ccc(Cl)c([N+](=O)[O-])c1)c1nc2ccccc2s1,3,-1,30*,-3,13,-2
O=Cc1s/c(=N\S(=O)(=O)c2ccccc2)n(CCCCl)c1Cl,-7,.,1,.,10,.
CC(=O)Nc1ccc(NC(=O)C(C)OC(=O)CNS(=O)(=O)/C=C/c2ccc(C)cc2)cc1 (stereo not given),-4,22,-4,5,-12,5
COc1ccccc1C(=O)Nc1cc(Cl)ccc1O,4,-13,11*,1,5,19
O=C(CNC(=S)N(Cc1ccccc1F)C1CCCCC1)NC1CC1,-1,-10,11*,0,-6,4
O=C(CCN1CCCCCC1)Nc1ccc(F)c(F)c1,2,16,673*,1,4,16
COc1cc(NC(=O)COC(=O)[C@@H]2CCCN2S(=O)(=O)c2ccc(Cl)cc2)cc(OC)c1OC,-4,10,11*,-3,-1,-4
O=C(CCC(=O)NNc1nc2ccccc2c2nc(-c3ccccc3)nn12)NCCCN1CCOCC1,-24,1,-3,2,-8,-9
CCN1CCN(c2ccc(S(=O)(=O)N3CCOCC3)cc2NC(=O)C2CCC(C(C)(C)C)CC2)CC1 (stereo not given),1,.,19*,.,2,.
Cc1cccc2cc(-c3nc4c(C)cccn4c3NCc3ccco3)c(=O)[nH]c12,-2,8,-2,0,5,-4
CC(C)c1nc(SCC(=O)Nc2cccc(C(F)(F)F)c2)c2c(=O)n(C)c(=O)n(C)c2n1,-11,-6,4,-5,0,-3
Cc1cc(C)n2nc(SCC(=O)NC(=O)c3ccccc3Cl)nc2n1,-3,0,-2,.,-7,.
CC(=O)Nc1ccc(C(=O)Nc2ccc3c(c2)OCCO3)cc1,3,-2,-4,-1,5,-2
Cc1ccc(C(=O)N/C(N)=N/c2nc3ccccc3o2)cc1,-22,5,0,-1,-3,2
CN1C(C(=O)NCc2ccco2)CC2Cn3c(nc4cc5ccccc5cc43)C21 (stereo not given),10,4,10*,-2,-4,-9
